# According to PubChem BioAssay (Tox21):
# Where “and” joins values, the source holds several entries; their conditions need not be identical. Equal values may be shown once. Unmarked numbers belong to inactive results. Inconclusive results are not listed. A call without a number means that no potency is given here. Calls of active or inactive are those of the source. Unless noted, the call rests on the fitted dose curve; in most records, active means well fitted curve in the direction sought with a large enough effect in the repeat runs; inconclusive means weak or mixed curves; inactive means no such curve, though single readings can be large; an effect the other way counts as inactive or inconclusive.
# How the values were obtained:
# [1] = qHTS assay to identify small molecule agonists of H2AX (AID 1224845; active means well fitted activation curve with a large enough effect in the signal ratio in the repeat runs, not every such curve was filed as active; the % refers to the signal ratio; further: potency means the concentration at half of the fitted maximal effect)
# Outline: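 Wild-type CHO-K1 cells plated overnight, then exposed 3 hr at 37C to compounds at 15 concentrations (0.76% DMSO). Lysed, then HTRF anti-pH2AX(S139)-cryptate/anti-H2AX-d2 detection after 24 hr at room temperature; emissions 665 and 620 nm.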
# [2] = qHTS assay to identify small molecule agonists of the hypoxia (HIF-1) signaling pathway (AID 1224846; active means well fitted activation curve with a large enough effect in the signal ratio in the repeat runs, not every such curve was filed as active; the % refers to the signal ratio)
# Outline: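 Compounds from the Tox21 10K library, dissolved in DMSO, are tested for induction of a hypoxia response element–controlled beta-lactamase reporter in ME-180 cells. Exposure lasts 17 hrs at 37C after a 5 hr settling period, followed by CCF4-AM FRET substrate.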
# [3] = qHTS assay to identify small molecule agonists of H2AX - cell viability counter screen (AID 1224847; calls by dose curve; further: top concentration of the series differs between compounds; nearly all actives have a fitted effect of over 30% in size)
# Outline: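 Compounds tested at 15 concentrations were incubated 3 hr at 37C with wild-type CHO-K1 cells; cellular ATP-based luminescence (CellTiter-Glo) indicated viability.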
# [4] = qHTS RealTime-Glo MT Cell Viability Assay in HepG2 cells - 24 hour (AID 1224867); further: nearly all actives have a fitted effect of over 50% in size
# Outline: (§1)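 HepG2 suspension premixed with RealTime-Glo reagents is plated at 600 cells per well and left 5 h at 37 C/5% CO2. Compounds in DMSO then go in, and bioluminescence reflecting viable cell number is recorded over 40 h.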
# [5] = A CellTox Green Cytotoxicity Assay to monitor cytotoxicity in HEK293 cells - 0 hour (AID 1224869); further: nearly all actives have a fitted effect of over 50% in size
# Outline: (§2)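 Cells (HEK293, 600/well) and dye reagent are dispensed together. After 5 h at 37 C, 23 nL compound is pinned in. Plates stay at 37 C for 40 h with fluorescence read at 0h, 8h, 16h, 24h, 32h and 40h.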
# [6] = qHTS RealTime-Glo MT Cell Viability Assay in HepG2 cells - 40 hour (AID 1224870); further: nearly all actives have a fitted effect of over 50% in size
# Outline: (§3)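 HepG2 cells mixed with RealTime-Glo MT reagents (NanoLuc plus cell-permeant prosubstrate) were seeded at 600 cells/well, incubated 5 h at 37 C/5% CO2, then pinned with compounds in DMSO; nonlytic luminescence tracked viability during 40 h treatment.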
# [7] = A CellTox Green Cytotoxicity Assay to monitor cytotoxicity in HEK293 cells - 40 hour (AID 1224871); further: nearly all actives have a fitted effect of over 45% in size
# Outline: as §2
# [8] = qHTS RealTime-Glo MT Cell Viability Assay in HEK293 cells - 16 hour (AID 1224872); further: top concentration of the series differs between compounds; nearly all actives have a fitted effect of over 50% in size
# Outline: (§4)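 Reads taken at 0, 8, 16, 24, 32 and 40 h from the same wells. HEK293 cells (600/well) carried RealTime-Glo reagents from seeding, with compound added after a 5 h settle at 37 C.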
# [9] = qHTS RealTime-Glo MT Cell Viability Assay in HepG2 cells - 8 hour (AID 1224873); further: nearly all actives have a fitted effect of over 55% in size
# Outline: as §3
# [10] = qHTS RealTime-Glo MT Cell Viability Assay in HEK293 cells - 40 hour (AID 1224874); conditions: RealTime-Glo luminescence; max response: stronger effect = lower value; further: nearly all actives have a fitted effect of over 50% in size
# Outline: (§5)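 Real-time viability in HEK293: signal arises when living cells convert a prosubstrate for NanoLuc in the medium, so luminescence tracks viable cell number. Compound (23 nL, DMSO) added 5 h post-seeding; kinetic reads at 0–40 h, 37 C.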
# [11] = A CellTox Green Cytotoxicity Assay to monitor cytotoxicity in HepG2 cells - 16 hour (AID 1224876); further: nearly all actives have a fitted effect of over 45% in size
# Outline: (§6)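 Cells and non-lytic dye reagent are dispensed together (600 HepG2 cells/well) and incubated 5 h before DMSO compound transfer. Kinetic fluorescence is then recorded in the same wells during 40 h at 37 C.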
# [12] = qHTS RealTime-Glo MT Cell Viability Assay in HepG2 cells - 32 hour (AID 1224877); further: nearly all actives have a fitted effect of over 55% in size
# Outline: as §1
# [13] = A CellTox Green Cytotoxicity Assay to monitor cytotoxicity in HepG2 cells - 24 hour (AID 1224878); further: nearly all actives have a fitted effect of over 45% in size
# Outline: as §6
# [14] = A CellTox Green Cytotoxicity Assay to monitor cytotoxicity in HepG2 cells - 40 hour (AID 1224879); further: nearly all actives have a fitted effect of over 40% in size
# Outline: as §6
# [15] = A CellTox Green Cytotoxicity Assay to monitor cytotoxicity in HEK293 cells - 32 hour (AID 1224881); further: nearly all actives have a fitted effect of over 40% in size
# Outline: as §2
# [16] = A CellTox Green Cytotoxicity Assay to monitor cytotoxicity in HEK293 cells - 24 hour (AID 1224875); further: nearly all actives have a fitted effect of over 45% in size
# Outline: as §2
# [17] = qHTS RealTime-Glo MT Cell Viability Assay in HEK293 cells - 0 hour (AID 1224880)
# Outline: as §5
# [18] = qHTS RealTime-Glo MT Cell Viability Assay in HEK293 cells - 32 hour (AID 1224868)
# Outline: as §4
# [19] = qHTS assay to identify small molecule antagonists of the estrogen related receptor (ERR) signaling pathway from Tox21 library (AID 1224848); further: nearly all actives have a fitted effect of over 50% in size
# Outline: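 First, 2,000 ERR cells per well were plated and held 6 h at 37 C/5% CO2. Next, compounds in DMSO were pinned in and left 18 h at 37 C. Finally, ONE-Glo was added and luminescence read after 30 min at room temperature.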
# [20] = qHTS assay to identify small molecule agonists of the estrogen related receptor (ERR) signaling pathway from Tox21 library (AID 1224849; calls by dose curve; further: nearly all actives have a fitted effect of over 15% in size); conditions: ERR reporter cell line, ONE-Glo luciferase, 18 h; at 92.4 µM (top of the series)
# Outline: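 Cells carrying the ERR reporter were plated and allowed to settle for 6 h, exposed to library compounds for 18 h at 37 C, then lysed with ONE-Glo and luminescence measured.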
SMILES,Potency [1],outcome [2],Potency [3],Potency [4],Potency [5],Potency [6],Potency [7],Potency [8],Potency [9],max response [10],Potency [11],Potency [12],Potency [13],Potency [14],Potency [15],Potency [16],Potency [17],Potency [18],Potency [19],"activity change, positive = activation [20]"
CCCN(CCC)C(=O)SCC,inactive,inactive,inactive,inactive,inactive,inactive,inactive,inactive,inactive,1.3% and 0.597%,inactive,inactive,inactive,inactive,inactive,,,,,
CC(=O)OC/C=C(\C)CCC=C(C)C,inactive,inactive,inactive,inactive,inactive,inactive,inactive,inactive,inactive,-1.95% and 0.392%,inactive,inactive,inactive,inactive,inactive,inactive,inactive,,,
CCCCCCCCO,inactive,inactive,inactive,inactive,inactive,inactive,inactive,inactive,inactive,2.5% and 9.18%,inactive,inactive,inactive,inactive,inactive,,,,,
O=C(NCC1CCCCN1)c1cc(OCC(F)(F)F)ccc1OCC(F)(F)F (configuration not stated),inactive,,inactive,inactive,inactive,inactive,inactive,inactive,inactive,,inactive,inactive,inactive,inactive,inactive,inactive,inactive,inactive,,
C=C(CC(=O)O)C(=O)O,inactive,,inactive,inactive,inactive,inactive,inactive,inactive,inactive,2.09% and -0.881%,inactive,inactive,inactive,inactive,inactive,inactive,,,,
NC(=O)c1ncn([C@@H]2O[C@H](CO)[C@@H](O)[C@H]2O)n1,53.2 µM (active),,inactive,inactive,inactive,inactive,inactive,inactive,inactive,2.04%,inactive,inactive,inactive,inactive,inactive,,inactive,inactive,,
Clc1cccc(Cl)c1NC1=NCCN1,inactive,,inactive,inactive,inactive,inactive,inactive,inactive,inactive,1.29% and 0.883%,inactive,inactive,inactive,inactive,inactive,inactive,,inactive,,
COc1c(Cl)ccc(Cl)c1C(=O)O,inactive,inactive,inactive,inactive,inactive,inactive,inactive,inactive,inactive,2.72% and -3.19%,inactive,inactive,inactive,inactive,inactive,,inactive,,,
O=C(c1ccccc1)c1ccc(O)c(O)c1O,,inactive,inactive,inactive,inactive,inactive,inactive,inactive,inactive,-18.4%,inactive,inactive,inactive,inactive,inactive,inactive,,inactive,inactive,-7.85% and -0.637%
CCN(CC)CCNC(=O)c1ccc(N)cc1,inactive,,inactive,inactive,inactive,inactive,inactive,inactive,inactive,3.82% and 1.96%,inactive,inactive,inactive,inactive,inactive,,inactive,,,
OCc1ccc(Cl)cc1Cl,inactive,inactive,inactive,inactive,inactive,inactive,inactive,inactive,inactive,3.27% and 4.82%,inactive,inactive,inactive,inactive,inactive,inactive,,,,
CCCCCCCC(=O)O,inactive,inactive,inactive,inactive,inactive,inactive,inactive,inactive,inactive,3.06% and 7%,inactive,inactive,inactive,inactive,inactive,inactive,inactive,,,
